Screens deposited in PubChem BioAssay by National Center for Advancing Translational Sciences (NCATS).
SARS PLP yeast = qHTS of Yeast-based Assay for SARS-CoV PLP | actives 0.19% (n = 330,000) | S. cerevisiae expressing SARS-CoV PLpro, growth rescue | Potency, µM (series often up to 32.9 µM), hits mostly activators; calls by dose curve; further: nearly all actives have a fitted effect of over 55% in size
Sm TGR block = qHTS Assay for the Inhibitors of Schistosoma Mansoni Peroxiredoxins. Schistosoma mansoni thioredoxin glutathione reductase (TGR), Q962Y6. purified TGR, DTNB reduction, TNB absorbance 405 nm. Potency, µM (series often up to 114 µM), most hits filed as inhibitors. actives 3% (n = 360,000); further: nearly all actives have a fitted effect of over 60% in size
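First, TGR (20 nM dispensed) and NADPH were mixed with compound. Second, a 15 min room-temperature incubation followed. Third, further NADPH and then DTNB were added to start the reaction. Finally, TNB absorbance was monitored kinetically.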
AmpC inh no detg = qHTS Inhibitors of AmpC Beta-Lactamase (assay without detergent); P00811; AmpC nitrocefin hydrolysis, absorbance 480 nm, 0.0001% Triton; Potency, µM (highest dose often 57.1 µM), actives largely listed as inhibitors; actives 0.52% (n = 330,000); further: nearly all actives have a fitted effect of over 20% in size
Target sequence (P00811 whole entry, looked up): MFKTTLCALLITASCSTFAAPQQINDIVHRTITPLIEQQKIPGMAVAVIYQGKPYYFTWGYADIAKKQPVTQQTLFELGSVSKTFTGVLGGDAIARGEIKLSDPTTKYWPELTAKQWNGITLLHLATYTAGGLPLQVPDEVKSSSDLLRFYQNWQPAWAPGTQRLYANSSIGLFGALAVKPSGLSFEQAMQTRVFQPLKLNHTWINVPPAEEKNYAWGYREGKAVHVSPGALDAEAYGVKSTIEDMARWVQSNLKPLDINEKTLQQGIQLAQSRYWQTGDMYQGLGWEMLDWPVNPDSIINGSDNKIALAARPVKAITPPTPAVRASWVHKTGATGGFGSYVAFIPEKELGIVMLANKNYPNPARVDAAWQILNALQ
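20 mM phosphate pH 7.0 + 0.01% (detergent screen) or 0.0001% Triton X-100; 5.3 nM AmpC reagent; cpd preinc 15 min RT; nitrocefin (800 uM stock) to start; A480 q20 s × 4 min; Activity was normalised to no-enzyme and no-compound control wells.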
AmpC detergent = qHTS Inhibitors of AmpC Beta-Lactamase (assay with detergent); Potency, µM (top dose mostly 114 µM), hits mostly inhibitors; AmpC hydrolysis of nitrocefin, absorbance 480 nm, 0.01% Triton; actives 0.041% (n = 370,000); P00811; further: nearly all actives have a fitted effect of over 25% in size
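20 mM phosphate pH 7.0 + 0.01% (detergent screen) or 0.0001% Triton X-100; 5.3 nM AmpC reagent; cpd preinc 15 min RT; nitrocefin (800 uM stock) to start; A480 q20 s × 4 min; Activity was normalised to no-enzyme and no-compound control wells.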
Pf growth 48h = Primary qHTS for delayed death inhibitors of the malarial parasite plastid, 48 hour incubation; P. falciparum luciferase growth in erythrocytes, 48 h; Potency, µM (highest dose often 28.7 µM), actives largely listed as inhibitors; actives 5.9% (n = 310,000); AID 504832, 2011
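Parasite viability was followed by luminescence of a genomically integrated firefly luciferase. Cultures held 0.1% parasitemia at 2% hematocrit (final), incubated under 5% CO2 at 37 C.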
Pf growth 96h = Primary qHTS for delayed death inhibitors of the malarial parasite plastid, 96 hour incubation | Potency, µM (top dose mostly 28.7 µM), actives largely listed as inhibitors | P. falciparum luciferase reporter growth, 96 h | actives 6.9% (n = 320,000) | AID 504834, 2011
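Parasite growth measured via integrated firefly luciferase reporter in P. falciparum. Infected erythrocytes at 2% hematocrit, 0.05% parasitemia final were treated 96 hours at 37 C under 5% CO2, and luminescence was read.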
Each line names hits and unclear results; the compound was inactive in the other large screens. Compounds with a hit are over-represented: about 12% of the library has one in this group of screens. Unless noted, the call rests on the fitted dose curve; in most records, active means well fitted curve in the direction sought with a large enough effect; inconclusive means small, poorly fitted or top-dose-only effect, or another doubt; inactive means no such curve, though single readings can be large; an effect the other way counts as inactive or inconclusive.

COc1ccc(C2(c3ccc(OC)cc3)NC(=O)N(Cn3nnc4ccccc4c3=O)C2=O)cc1	Pf growth 48h 12µM, Pf growth 96h inconclusive
Cc1cn(S(=O)(=O)c2ccc(F)c(Cl)c2)cn1	none (no result: SARS PLP yeast, AmpC inh no detg, Pf growth 48h, Pf growth 96h)
CC(=O)Nc1ccc(OCC(O)Cn2nc(C)c(C)c2C)cc1 (configuration not stated)	Pf growth 96h 10µM
CCOC(=O)c1nnc2cc(-c3ccccc3)nn2c1C	AmpC detergent inconclusive, Pf growth 96h 14.7µM (no result: Pf growth 48h)
CCCCOc1ccc(-c2nc(=S)[nH][nH]2)cc1	Pf growth 96h 11.7µM (no result: Pf growth 48h)
CCC1=C(OC(=O)N(CC)CC)N2C(=O)OC(=NCC(=O)OC)[C@]2(C)[C@H]2C1=CC[C@H]1C(=O)N(CC)C(=O)[C@H]12	none
CCOC(=O)c1cccc(NC(=O)Cn2ncc3c(=O)oc4ccccc4c32)c1	none (no result: SARS PLP yeast, AmpC inh no detg, Pf growth 48h, Pf growth 96h)
CCCCCOc1ccc(OC(=O)c2ccncc2)cc1	none
O=C(Nc1c(-c2ccccc2)nc2ccc(Cl)cn12)c1cccs1	AmpC detergent inconclusive, Pf growth 96h 5.2µM
Cc1ccc(CNC(=O)c2cn(C)c3ccc(S(=O)(=O)N(C)C4CCCCC4)cc3c2=O)cc1	none (no result: SARS PLP yeast, AmpC inh no detg, Pf growth 48h, Pf growth 96h)
Cc1csc(=O)n1CC(=O)OCC(=O)NNC(=O)c1ccc(Cl)cc1	none
OC(CN1c2ccccc2Sc2ccccc21)Cn1nnc2ccccc21 (configuration not stated)	Pf growth 48h 4.65µM, Pf growth 96h inconclusive
CCc1nn2c(=O)cc(COC(=O)CNC(=O)c3ccccc3)nc2s1	none (no result: SARS PLP yeast, AmpC inh no detg, Pf growth 48h, Pf growth 96h)
Cc1ccc(C2/C(=C(\O)c3cnn(-c4ccccc4)c3C)C(=O)C(=O)N2CCN(C)C)o1 (configuration not stated)	Pf growth 48h inconclusive
COc1cc(C(Nc2ccccn2)c2c(NC(=O)c3ccco3)sc(C)c2C)cc(OC)c1OC (configuration not stated)	Pf growth 48h 5.22µM, Pf growth 96h 8.28µM
CN(C)CC/C=C1/c2ccccc2Sc2c(O)cc(Cl)cc21	Pf growth 48h inconclusive, Pf growth 96h 0.828µM
CN(CC(=O)Nc1ccccc1C(F)(F)F)C(=O)COc1ccccc1Cc1ccccc1	Pf growth 48h inconclusive, Pf growth 96h inconclusive
O=C(c1cc2ccccc2o1)N(Cc1ccco1)Cc1cccs1	Sm TGR block 32µM, AmpC detergent inconclusive, Pf growth 48h inconclusive (no result: SARS PLP yeast)
COc1cc(C(C)=O)ccc1OCC(=O)OC(C)C(=O)c1ccc(F)cc1 (configuration not stated)	none (no result: Sm TGR block, AmpC detergent, Pf growth 48h, Pf growth 96h)
O=C(CC1SC(=Nc2ccccc2)N(Cc2ccccn2)C1=O)Nc1ccc(Br)cc1 (configuration not stated)	Pf growth 96h inconclusive
COc1cc2c(cc1OC)C(c1cccc(OC)c1OC)CC(=O)N2 (configuration not stated)	Pf growth 96h inconclusive
O=C1C(=O)N(CCCn2ccnc2)C(c2ccc(Br)cc2)/C1=C(\O)c1ccc2c(c1)OCCO2 (configuration not stated)	Pf growth 96h 9.28µM
CC(c1ccccc1)n1c(Br)nc2c1c(=O)[nH]c(=O)n2C (configuration not stated)	AmpC detergent inconclusive, Pf growth 96h inconclusive
COc1ccc(N2C(=O)N3[C@H](c4ccc(Cl)cc4)[C@@H]4C(=O)N(C5CCCCC5)C(=O)[C@@H]4[C@]3(Cc3ccc(Cl)cc3)C2=O)cc1	AmpC detergent inconclusive, Pf growth 96h 1.2µM
CCc1c(CN2CCN(c3cccc(C)c3C)CC2)csc1C	none (no result: SARS PLP yeast, AmpC inh no detg, Pf growth 48h, Pf growth 96h)
Cn1cnc([N+](=O)[O-])c1Sc1nnc(-c2cccnc2)n1C	Sm TGR block 0.45µM, Pf growth 48h inconclusive, Pf growth 96h inconclusive
Cc1nn(C)c2c1c(C(F)(F)F)cc(=O)n2C(C)C(=O)Nc1ccccc1F (configuration not stated)	none (no result: SARS PLP yeast, AmpC inh no detg, Pf growth 48h, Pf growth 96h)
CCn1nc(C)c(CNC(=O)C2CCC(=O)N(CCc3ccc(Cl)cc3)C2)c1C (configuration not stated)	Pf growth 96h 9.3µM
O=C(O)c1cc(NC(=O)c2ccc(Cl)c([N+](=O)[O-])c2)cc(C(=O)O)c1	none
O=C(/C=C/c1ccccc1O)c1ccc(Cl)cc1	Sm TGR block inconclusive, Pf growth 96h 14.7µM
CCCn1nc(C(=O)Nc2nnc(C3CC3)s2)c2ccccc2c1=O	Pf growth 96h inconclusive
Cc1csc(NC(=O)Nc2ccc(Cl)cc2)n1	none (no result: Pf growth 48h, Pf growth 96h)
CCc1ccc(NC(=O)c2ccc(-n3cncn3)c([N+](=O)[O-])c2)cc1	Pf growth 48h 12µM, Pf growth 96h inconclusive (no result: SARS PLP yeast)
O=C(c1ccc2c(=O)n3c(nc2c1)CCCCC3)N1CCN(C(c2ccccc2)c2ccccc2)CC1	Pf growth 96h 1.85µM (no result: Pf growth 48h)
COc1ccc(Cl)cc1NC(=O)CSc1nc2ccccc2nc1N1CCCCC1	none (no result: SARS PLP yeast, AmpC inh no detg, Pf growth 48h, Pf growth 96h)
O=C(NCc1cccs1)C(Cc1ccccc1)n1cccc1 (configuration not stated)	Sm TGR block 40µM, Pf growth 48h inconclusive
CCN(CC)CC(=O)N1c2ccccc2Oc2c(c(=O)n(C)c(=O)n2C)C1c1cccc([N+](=O)[O-])c1 (configuration not stated)	Sm TGR block inconclusive, Pf growth 48h 5.86µM, Pf growth 96h inconclusive
O=C(CCl)N(Cc1ccccc1)c1ccccc1	Sm TGR block 5µM, AmpC detergent inconclusive, Pf growth 48h 10µM, Pf growth 96h inconclusive
CCc1nnc(NC(=O)C(NC(=O)c2ccccc2Cl)C(C)C)s1 (configuration not stated)	none
Cc1cc(C)n(-c2nc(-n3nc(C)cc3C)c3c4c(sc3n2)COC(C)(C)C4)n1	Pf growth 48h inconclusive, Pf growth 96h 1.04µM
Cc1ccc(-c2ccccc2NC(=O)CCl)o1	Sm TGR block 32µM, Pf growth 48h inconclusive, Pf growth 96h inconclusive
O=C1[C@H]2[C@@H](c3ccc(F)cc3)N3C(=O)N(c4ccc(Br)cc4)C(=O)[C@@]3(Cc3ccc(Cl)cc3)[C@H]2C(=O)N1C1CCCCC1	Pf growth 48h inconclusive, Pf growth 96h 3.3µM
Cn1nc(-c2ccc(C(=O)Nc3ccc(OC(F)(F)F)cc3)cc2)c2ccccc2c1=O	none (no result: SARS PLP yeast, AmpC inh no detg, Pf growth 48h, Pf growth 96h)
Cc1ccc(OCC(=O)Nc2ccc(OCc3cc(=O)n4ccsc4n3)cc2)cc1	none (no result: SARS PLP yeast, AmpC inh no detg, Pf growth 48h, Pf growth 96h)
Cc1cc(C)n(-c2nc(NCCN(C)C)c3c4c(sc3n2)COC(C)(C)C4)n1	Pf growth 48h inconclusive, Pf growth 96h inconclusive
COc1ccc(N(C)S(=O)(=O)c2cccc(C(=O)Nc3nc(C)cs3)c2)cc1	Pf growth 48h 13.1µM, Pf growth 96h inconclusive
COc1ccc(CC2(CO)CCN(S(=O)(=O)N(C)C)CC2)cc1	Pf growth 96h 5.86µM
O=C(COC(=O)c1ccc(O)cc1)NCC1COc2ccccc2O1 (configuration not stated)	Pf growth 96h inconclusive
